The values that follow come from PubChem BioAssay (EPA / NIEHS).

Experiment [1] deals with chicken Estrogen Receptor (ERa), ESR1 (gene 396099) (UniProt P06212). Put plainly: ATG_chERa_XSP2: Attagene TRANS-FACTORIAL Multi-Species (XSP2) HepG2 Assay for chicken Estrogen Receptor (ERa) (AID 2283817).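 Also: actives raise reporter signal above DMSO so AC50 reflects ER activation.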 The method, then: ATG_XSP2_multi-species_TRANS is a cell-based, multiplexed assay created by modifying the existing Attagene TRANS-FACTORIAL system to include a panel of nuclear receptors from some or all the following species: human (Homo sapiens), mouse (Mus musculus), frog (Xenopus laevis), zebrafish (Danio rerio), chicken (Gallus gallus), and turtle (Chrysemys picta). The ECOTOX-FACTORIAL format uses HepG2, a human liver cell line, with measurements taken at 24 hours after chemical dosing in a 24-well plate. Xsp2 included 3 nM 6-alpha-fluorotestosterone and 1.5 nM norgestrel to stimulate the androgen receptor.ATG_chERa_XSP2 is one of 29 assay components measured or calculated from the ATG_XSP2_multi-species_TRANS assay. It is designed to make measurements of mRNA induction, a form of inducible reporter, as detected with fluorescence intensity signals by Reverse transcription polymerase chain reaction (RT-PCR) and Capillary electrophoresis technology.The assay endpoint ATG_chERa_XSP2 was analyzed in the positive analysis fitting direction relative to DMSO as the negative control and baseline of activity. […] Furthermore, this assay endpoint can be referred to as a primary readout, because this assay has produced multiple assay endpoints where this one serves a reporter gene function. […]
Sequence of chicken Estrogen Receptor (ERa), ESR1 (gene 396099) (P06212 whole entry, looked up): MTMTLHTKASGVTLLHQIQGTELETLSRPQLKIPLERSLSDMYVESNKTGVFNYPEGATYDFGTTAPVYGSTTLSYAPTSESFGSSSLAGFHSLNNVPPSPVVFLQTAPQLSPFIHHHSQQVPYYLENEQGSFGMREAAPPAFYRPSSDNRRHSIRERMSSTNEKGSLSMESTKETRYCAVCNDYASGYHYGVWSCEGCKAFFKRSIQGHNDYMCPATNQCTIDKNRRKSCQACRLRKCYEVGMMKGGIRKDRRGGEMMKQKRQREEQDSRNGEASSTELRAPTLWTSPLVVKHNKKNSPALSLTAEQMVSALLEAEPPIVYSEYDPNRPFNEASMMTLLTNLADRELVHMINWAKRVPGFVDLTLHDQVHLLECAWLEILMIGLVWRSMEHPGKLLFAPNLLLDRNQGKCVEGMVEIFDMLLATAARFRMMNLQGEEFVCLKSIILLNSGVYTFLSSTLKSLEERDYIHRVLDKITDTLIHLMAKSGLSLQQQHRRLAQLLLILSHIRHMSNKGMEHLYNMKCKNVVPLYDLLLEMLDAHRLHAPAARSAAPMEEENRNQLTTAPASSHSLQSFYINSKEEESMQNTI

Experiment [2] relates to zebrafish Estrogen Receptor (ER2a), gene 317734. Nature of the experiment: ATG_zfER2a_XSP2: Attagene TRANS-FACTORIAL Multi-Species (XSP2) HepG2 Assay for zebrafish Estrogen Receptor (ER2a) (AID 2283818).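 Also: hits raise reporter mRNA so AC50 reflects activation of zebrafish ER2a.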 The procedure, abridged: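 HepG2 cells transiently transfected with GAL4-UAS reporter units and chimeric zebrafish ER2a-Gal4, exposed 24 h; medium contains 3 nM 6-alpha-fluorotestosterone and 1.5 nM norgestrel. Reporter mRNA quantified by RT-PCR, HpaI digestion, capillary electrophoresis; gain versus DMSO.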

Experiment [3] deals with chicken Androgen Receptor (AR), gene 422165. Put plainly: ATG_chAR_XSP2: Attagene TRANS-FACTORIAL Multi-Species (XSP2) HepG2 Assay for chicken Androgen Receptor (AR) (AID 2283819).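 Also: hits raise reporter mRNA above DMSO so potency is for activation.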 In short, it runs like this: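 HepG2 cells transiently transfected with chicken AR–GAL4 chimeric reporter constructs, stimulated with 3 nM 6-alpha-fluorotestosterone plus 1.5 nM norgestrel, dosed 24 h. Reporter mRNA quantified by RT-PCR and capillary electrophoresis; gain of signal fitted versus DMSO.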

The subject of experiment [4] is frog Estrogen Receptor (ER), gene 398734. Nature of the experiment: ATG_frER1_XSP2: Attagene TRANS-FACTORIAL Multi-Species (XSP2) HepG2 Assay for frog Estrogen Receptor (ER) (AID 2283821).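 Also: hits raise reporter mRNA above DMSO baseline so potency means agonist or activator.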 The procedure, abridged:
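Steps: transfect HepG2 with multiple reporter transcription units; treat with chemical for 24 h; isolate RNA, reverse-transcribe, PCR-amplify, label with 6-FAM, digest with HpaI; resolve fragments by capillary electrophoresis. Signal is scored against DMSO.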

The test system of experiment [5] is zebrafish Estrogen Receptor (ER2b), gene 317733. Nature of the experiment: ATG_zfER2b_XSP2: Attagene TRANS-FACTORIAL Multi-Species (XSP2) HepG2 Assay for zebrafish Estrogen Receptor (ER2b) (AID 2283823).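 Also: fitted upward as reporter gain over DMSO so potency reflects activation.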 The procedure, abridged:
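Transcriptional induction measured as reporter mRNA (RT-PCR, fluorescent capillary electrophoresis) in transiently transfected HepG2 cells after 24 h dosing; DMSO served as negative control and baseline.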

In experiment [6] the test system is frog Androgen Receptor (AR), gene 399456. Put plainly: ATG_frAR_XSP2: Attagene TRANS-FACTORIAL Multi-Species (XSP2) HepG2 Assay for frog Androgen Receptor (AR) (AID 2283824).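 Also: actives raise reporter signal above DMSO so AC50 reflects agonist-like induction.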 The procedure, abridged: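 HepG2 cells transiently transfected with GAL4-UAS reporter units and frog (Xenopus laevis) AR-Gal4 chimera; reporter mRNA measured 24 h after dosing by RT-PCR and capillary electrophoresis. Gain of signal fitted relative to DMSO baseline.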

Experiment [7] addresses Estrogen receptor (Homo sapiens) (UniProt P03372). Put plainly: ATG_hERa_XSP2: Attagene TRANS-FACTORIAL Multi-Species (XSP2) HepG2 Assay for human Estrogen Receptor (ERa) (AID 2283827). In short, it runs like this:
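HepG2 cells transiently transfected with multiplexed GAL4-UAS reporters driven by chimeric receptor-Gal4 proteins, dosed 24 h with 3 nM 6-alpha-fluorotestosterone and 1.5 nM norgestrel present. Reporter mRNA by RT-PCR and capillary electrophoresis; gain-of-signal fit versus DMSO.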

Experiment [8] has as its system frog Estrogen Receptor (ER2), gene 100174814. Nature of the experiment: ATG_frER2_XSP2: Attagene TRANS-FACTORIAL Multi-Species (XSP2) HepG2 Assay for frog Estrogen Receptor (ER2) (AID 2283828). In short, it runs like this: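 Multiplexed transactivation in HepG2: frog estrogen receptor fused to Gal4 drives a UAS reporter. Signal is reporter mRNA after 24 h treatment.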

The target of experiment [9] is Peroxisome proliferator-activated receptor gamma (Homo sapiens) (UniProt P37231). Put plainly: ATG_hPPARg_XSP2: Attagene TRANS-FACTORIAL Multi-Species (XSP2) HepG2 Assay for human Peroxisome Proliferator-activated Receptor gamma (PPARg) (AID 2283829).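 Also: actives raise reporter mRNA above DMSO so AC50 reflects PPARg activation.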 In short, it runs like this: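 Human HepG2 cells carried transiently transfected Gal4 reporter units and were treated with chemical for 24 h alongside androgen-receptor stimulants (3 nM 6-alpha-fluorotestosterone, 1.5 nM norgestrel). Reporter transcripts were detected by RT-PCR with capillary electrophoresis, analysed in the positive direction against DMSO.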
Sequence of Peroxisome proliferator-activated receptor gamma (Homo sapiens) (P37231 whole entry, looked up, the tested form may be a part): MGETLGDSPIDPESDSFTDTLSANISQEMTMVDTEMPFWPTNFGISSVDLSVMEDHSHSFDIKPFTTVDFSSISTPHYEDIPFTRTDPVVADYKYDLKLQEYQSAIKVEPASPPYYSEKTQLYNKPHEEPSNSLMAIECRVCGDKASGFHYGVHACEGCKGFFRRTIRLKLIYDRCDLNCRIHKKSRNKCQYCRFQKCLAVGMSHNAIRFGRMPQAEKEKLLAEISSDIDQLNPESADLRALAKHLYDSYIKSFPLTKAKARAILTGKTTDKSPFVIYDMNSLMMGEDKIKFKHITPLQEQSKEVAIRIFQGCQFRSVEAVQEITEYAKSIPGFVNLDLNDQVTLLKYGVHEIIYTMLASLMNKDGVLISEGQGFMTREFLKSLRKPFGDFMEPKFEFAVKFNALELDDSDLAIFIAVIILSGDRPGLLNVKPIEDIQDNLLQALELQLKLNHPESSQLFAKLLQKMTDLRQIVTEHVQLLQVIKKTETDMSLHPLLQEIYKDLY

In experiment [10] the target is Nuclear receptor subfamily 1 group I member 2 (Mus musculus) (UniProt O54915). Put plainly: ATG_mPXR_XSP2: Attagene TRANS-FACTORIAL Multi-Species (XSP1) HepG2 Assay for mouse Pregnane X Receptor (PXR) (AID 2283831). The procedure, abridged:
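Fluorescence signals from capillary electrophoresis of RT-PCR-amplified reporter mRNA give the readout, gain-of-signal versus DMSO. Transfected HepG2 cells, 24 h dosing, medium contained 3 nM 6-alpha-fluorotestosterone and 1.5 nM norgestrel.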

What is called AC50 is the concentration at which the activity in the assay is half-maximal.

Records with an inconclusive call do not appear. Active and inactive are the calls of the source. The calls were made as follows: active = hit-call score of the fitted dose curve at least 0.9, where 1 is the maximum; inconclusive = response in the unintended direction; inactive = score below 0.9.

Sequence of Estrogen receptor (Homo sapiens) (P03372 whole entry, looked up, the tested form may be a part): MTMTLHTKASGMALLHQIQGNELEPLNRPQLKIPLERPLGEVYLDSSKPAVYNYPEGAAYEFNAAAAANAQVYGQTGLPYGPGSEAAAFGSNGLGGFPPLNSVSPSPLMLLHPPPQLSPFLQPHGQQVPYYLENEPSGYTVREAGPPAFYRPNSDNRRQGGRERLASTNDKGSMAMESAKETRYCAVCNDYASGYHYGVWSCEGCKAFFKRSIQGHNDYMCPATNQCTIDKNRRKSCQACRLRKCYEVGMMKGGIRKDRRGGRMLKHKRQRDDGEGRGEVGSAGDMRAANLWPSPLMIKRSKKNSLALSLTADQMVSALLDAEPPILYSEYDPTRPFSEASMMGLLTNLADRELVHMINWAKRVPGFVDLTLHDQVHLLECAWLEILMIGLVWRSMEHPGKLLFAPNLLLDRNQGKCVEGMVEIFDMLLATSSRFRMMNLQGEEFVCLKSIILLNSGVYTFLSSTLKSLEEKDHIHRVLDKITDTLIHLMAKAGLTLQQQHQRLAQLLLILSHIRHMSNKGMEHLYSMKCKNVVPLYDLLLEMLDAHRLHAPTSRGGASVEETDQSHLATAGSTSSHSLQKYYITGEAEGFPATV
Sequence of Nuclear receptor subfamily 1 group I member 2 (Mus musculus) (O54915 whole entry, looked up): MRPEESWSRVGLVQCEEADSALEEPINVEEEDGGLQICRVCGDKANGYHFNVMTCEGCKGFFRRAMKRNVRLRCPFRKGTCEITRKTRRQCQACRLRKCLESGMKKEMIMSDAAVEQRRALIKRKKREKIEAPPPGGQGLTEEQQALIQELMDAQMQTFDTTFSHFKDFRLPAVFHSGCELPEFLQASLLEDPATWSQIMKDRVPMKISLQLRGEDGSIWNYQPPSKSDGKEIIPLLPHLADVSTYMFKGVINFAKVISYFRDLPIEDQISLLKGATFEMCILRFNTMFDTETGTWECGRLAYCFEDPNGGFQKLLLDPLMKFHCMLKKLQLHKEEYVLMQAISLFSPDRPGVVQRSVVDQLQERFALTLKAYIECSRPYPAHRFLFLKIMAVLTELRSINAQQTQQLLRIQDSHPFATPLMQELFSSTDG

With `O=C(c1ccccc1)c1ccc(O)cc1O`, the AC50 in [1] is 2770 nM (active); in [2], 4680 nM (active); in experiment [4], 3760 nM (active); in experiment [5], 5040 nM (active); in experiment [7] it was 2310 nM (active); in [8], 2730 nM (active). Moreover, the molecule was classed as inactive in experiment [3], in experiment [6], in [9] and in experiment [10].

For `C[C@]12CC[C@H]3C(=CCc4cc(O)ccc43)[C@@H]1CCC2=O`, the half-maximal activity concentration (AC50) in experiment [1] was 14.6 nM (active); in experiment [2], 14.7 nM (active); in [4], 15.9 nM (active); in experiment [5] it was 25.8 nM (active); in [8] it was 22.8 nM (active). The molecule was called inactive in experiment [9].
